Data from ChEMBL document CHEMBL3988442, “University of Dundee, Small-Polar-MMV Screening Library” (2021).
Screen size: about 48,000 compounds; about 13,000 (27%) showed an effect of 50% or more. Some of the results follow.

These molecules were tested on Wolbachia pipientis (assay: Anti-Wolbachia Cell-Based Screen). Conditions: 5 µM.
Type: functional
Parameters: scale not given: in the data most compounds retested in dose-response had high values

SMILES | Percent Effect [%]
CN(C)CC(=O)N1CCCC1c1cncc(Oc2ccc(F)cc2)n1 (configuration not stated) | 102.5
CCc1[nH]ncc1C(=O)N1CCCN(Cc2cnn(C)c2)CC1 | -4.439
CCC1=N[C@@]2(CC[C@@H]3CN(S(C)(=O)=O)C[C@@H]32)C(=O)N1CC(C)C | -16.48
Cc1ccc(N2CCCC(NCC(=O)NCC3CC3)C2)nn1 (configuration not stated) | 1.938
CC(NC(=O)NC1CCN(Cc2ccccn2)CC1)c1ccco1 (configuration not stated) | 5.238
CO[C@@H]1CCN(Cc2nccn2C)[C@H]1Cc1cccnc1.O=C(O)C(F)(F)F.O=C(O)C(F)(F)F | 5.954
O=C(O)C(F)(F)F.O=C(O)C(F)(F)F.c1cncc(COCc2nnc3n2CCN(Cc2ccco2)C3)c1 | -13.62
COc1ccc2c(ccn2CCC(=O)Nc2n[nH]c(CC(C)C)n2)c1 | 106.4
CNC(=O)c1ccc(N(C)C2CCC2)nn1 | -0.7532
O=C(O)C(F)(F)F.O=C(O)C(F)(F)F.O=C1CCC2(CCN(Cc3ccc(F)cc3)CC2)N1CCN1CCCC1 | 100.3
CCn1c(C)nnc1CN(C)C1CCN(CC2CCC2)C1 (configuration not stated) | 111.4
COCC(=O)N1CCN(S(=O)(=O)c2ccccc2)[C@@H](C(=O)OC)C1 | 2.651
CCOc1ccc(-n2ccc3nc(N4CCCC4)ncc3c2=O)cc1 | -8.321
Cc1cc(CN2CCCC2)cc(Oc2ccc(C(F)(F)F)cn2)c1 | 9.077
CS(=O)(=O)Cc1cccc(C(=O)NCC2Cc3ccccc3O2)c1 (configuration not stated) | -6.812
CCC(Nc1cccc(Oc2ccc(C#N)cc2)c1)C(N)=O (configuration not stated) | 17.41
CC(CNC(=O)N1CCC(CO)CC1)Cc1cccs1 (configuration not stated) | -8.447
CCc1nc(CN2CCN(c3ncnc4cc(F)ccc34)CC2)no1 | -16.98
CS(=O)(=O)N1CCCN(C(=O)c2ccc(Cn3ccccc3=O)o2)CC1 | 2.265
CCc1cnc2c(c1Nc1ccc3c(c1)OCO3)c(=O)n(C)c(=O)n2C | 105.3
Cc1csc(CN(C)c2cc(C)nc3c(C)c(C)nn23)n1 | 83.18
Cc1nc2c(c(N3CCC(O)(CN4CCCC4)CC3)n1)CCN(C)CC2 | -16.37
CCCn1cnnc1CN(C)C(=O)CCC(=O)Nc1cc(C)ccc1F | -24.09
COCCc1noc(CN(C)C(=O)C(C)N2CCc3ccccc3C2)n1 (configuration not stated) | 110.4
CNC(=O)C(C)(C)N1CCC[C@H]1C(=O)NCCN1CCOCC1 | 8.557

SMILES | Percent Effect [%]
CN1CCN(CC2CC2)C(=O)C12CCN(C(=O)c1cnccn1)CC2 | -10.28
COc1ncc(NS(=O)(=O)c2ccc(F)c(F)c2)c(OC)n1 | -5.769
CCc1ccccc1NC(=O)C1CN(C(C)=O)C1 | 6.296
Cc1nc(CN2C(=O)CCC23CCN(Cc2ccccn2)CC3)cs1.O=C(O)C(F)(F)F.O=C(O)C(F)(F)F | 113.7
Cc1nccn1-c1ccc(C(C)NCc2ncc[nH]2)cc1 (configuration not stated) | -20.7
CC1(C)CN(Cc2ccncc2)CCS1(=O)=O | 93.26
N#CC(NC(=O)CCCOc1cccnc1)c1ccc(F)cc1F (configuration not stated) | 86.86
CC(C)c1nn(C)c(N2CCOCC2)c1CNC(C)c1cccs1 (configuration not stated) | 1.351
CCCN(Cc1ccc(S(=O)(=O)NC)cc1)Cc1ccccc1OC | 2.153
O=C(NCC1CC1)c1cc(Cl)c2c(c1)OCCCO2 | -14.68
CN(Cc1cccs1)C(=O)CN1CCCCC1Cn1cncn1 (configuration not stated) | -8.193
CC(C)C(C)NC(=O)Nc1ccc(CS(=O)(=O)C(C)C)cc1 (configuration not stated) | 98.92
CC(C)N(C)S(=O)(=O)N(C)Cc1ccc2c(c1)OCO2 | -1.448
CCS(=O)(=O)N1CCc2cc(C(=O)NC)c(N(C)C)nc2CC1 | 15.07
O=C(O)C(F)(F)F.O=C(c1ccccc1)N1CCO[C@@H]2CN(c3cnccn3)C[C@@H]2C1 | -2.123
CS(=O)(=O)N[C@H]1CN(C(=O)CCc2ccc(=O)[nH]n2)C[C@@H]1C1CC1 | -10.51
COc1ccc(C2=C(C)C(N3CCc4ccccc43)=NS2(=O)=O)cc1 | 41.03
O=C(O)C(F)(F)F.O=C([C@H]1COC[C@H]2CN(C3CCOCC3)C[C@H]21)N1CCCO1 | 2.638
CC(C)c1nccn1C(C)C(=O)NC1CCN(S(C)(=O)=O)CC1 (configuration not stated) | -4.449
CC1(C(=O)NCc2cc(F)cc(F)c2)CCOCC1 | 100.6
Cc1cccc(NC(=O)CCC(=O)NCC(=O)c2ccccc2F)c1 | -5.456
CNC(=O)CN(C)Cc1ccc(F)cc1Cl | -1.762
CCCn1ncc(C(=O)N(C)Cc2n[nH]c3c2CCC3)c1C | -0.7404
Cc1cc(C)c2cc(CNCCCN3CCOCC3)c(=O)[nH]c2c1 | 97.61
CC(=O)N1CCN(C(=O)C[C@@H]2C[C@@H](C(C)C)[C@H](CC#N)C=C2C)CC1 | 4.574

SMILES | Percent Effect [%]
CN(C(=O)C1CCOCC1)[C@@H]1CCC[C@@H](N2CCOCC2)[C@@H]1O | 124.2
COCC(C)(C#N)NC(=O)COc1ccccc1 (configuration not stated) | -21.26
CC1CCN(S(=O)(=O)c2cccn(CC(=O)NC3CCCC3)c2=O)CC1 | -17.34
Cc1c(C(=O)N2CCC3(CCCN(CC4CC4)C3=O)C2)ccn1C (configuration not stated) | -5.125
Cc1ccn(Cc2nc(C(C)OCC(C)C)no2)c(=O)c1 (configuration not stated) | 12.04
O=C(O)C(F)(F)F.O=C([C@H]1CC[C@@H]2[C@@H](CCN2Cc2ccc(F)cc2)O1)N1CCCO1 | -3.999
CNC(=O)[C@H]1C[C@@H]2CN(C(=O)c3cscn3)C[C@@H]2N1S(C)(=O)=O | -14.13
Cc1cccc(NC(=O)C2CCc3ccccc3N2)c1.Cl (configuration not stated) | 2.596
O=C(c1cnn(-c2ccccc2Cl)c1)N1CCN(CCO)CC1 | 103.1
CC(C)c1nc2n(n1)CC(NCc1nc(-c3ccsc3)no1)CC2 (configuration not stated) | -1.114
CCN(C(C)=O)C1CCN(c2nccc(CCC(F)(F)F)n2)C1 (configuration not stated) | -1.785
O=C(NCC1CCCN(C(=O)NCCc2ccccc2)C1)c1ccco1 (configuration not stated) | -12.18
CCN1CCCC(c2c(-c3ccccc3)ncn2Cc2cccnc2)C1 (configuration not stated) | -13.51
CCOc1nnc(CN2CCC(c3cc4ccccc4[nH]3)CC2)s1 | -12.75
CCCC(=O)N1Cc2ccccc2CC2(CCN(C)C2)C1 (configuration not stated) | 117.7
CCOC(=O)N1CCC(N2Cc3ncccc3C2=O)CC1 | -7.226
CCc1cc(C(=O)N2CCc3nc4c(C)csc4c(=O)n3CC2)on1 | 101.2
CCOCC(=O)N1CCC(c2nccn2CC2CC2)CC1 | 4.34
Cc1ccc2nc(C3CCN(CCO)CC3)nn2c1 | -22.16
CCc1ncc(C(=O)N2CCOCC2c2c(C)n[nH]c2C)s1 (configuration not stated) | 6.424
O=C(CCC1CCCCC1)NS(=O)(=O)CC1CC1 | -8.916
CCCN(CC(=O)NC)C(=O)c1ccc(-c2ccsc2)nc1C | -3.974
Cc1ccc(C(=O)NCCS(=O)(=O)Cc2ccccc2)c(=O)[nH]1 | -6.765
O=C(O)C(F)(F)F.c1cnc(N2CCO[C@H]3CN(Cc4c[nH]cn4)C[C@H]32)cn1 | 2.338
CC(C)Cc1cc(CNC(=O)C2CCCN(Cc3ccco3)C2)no1 (configuration not stated) | -2.049

SMILES | Percent Effect [%]
c1cc2c(cc1C1CCCN1Cc1nnnn1C1CC1)OCCO2 (configuration not stated) | -7.859
Cc1cnc(CN(C)C2CCN(CC(=O)Nc3nncs3)C2)o1.O=C(O)C(F)(F)F (configuration not stated) | 3.209
COCCNC(=O)C1(c2ccccc2C)CCOCC1 | 3.195
O=C(c1ncoc1-c1ccco1)N1CCCN(c2ncccn2)CC1 | -13.17
NC(=O)C1CCN(C(=O)c2cc(Br)ccc2-n2cnnn2)CC1 | 120.4
O=C(CO)N1CCC2(CC1)CC(=O)N(Cc1cc(F)cc(F)c1)C2 | 130.8
CC(C)[C@@H]1CN(C(=O)CCc2ccc(F)cc2)C[C@H]1C(=O)O | -26.1
CC1CCc2nc(NS(=O)(=O)c3cnn(C)c3)sc2C1 (configuration not stated) | 97.97
COc1cccc(CNc2nc(C)cc(C)n2)c1OC | 34.66
Cc1nsc(NC(=O)N2CCCC2C)n1 (configuration not stated) | -6.715
COc1ccc(CN2CCN(C(=O)N(C)C)[C@@H]3CS(=O)(=O)C[C@@H]32)cc1F | -14.55
CCNc1ncc(C(=O)N[C@@H](C)[C@H](O)c2ccccc2)cn1 | -5.841
Cn1ncc2c(N3CCC(CCO)CC3)nc(C(C)(C)C)nc21 | -3.712
Cn1cnc2c1C(COCC1CC1)CN(c1ncccn1)C2.O=C(O)C(F)(F)F.O=C(O)C(F)(F)F (configuration not stated) | 100.9
COc1ccc2c(c1)OCC(Cc1ccc(C)nc1N)C2 (configuration not stated) | 95.38
COCCN1C2(CCN(CC3CC3)C2)c2ccccc2S1(=O)=O.O=C(O)C(F)(F)F (configuration not stated) | 102.4
CCN(Cc1noc(CC(C)C)n1)Cc1ccccc1OCC(=O)O | 3.118
COCCOc1ccc(NC(=O)N(C(C)C)C2CC2)cn1 | -14.55
CCOC(=O)c1nc(COc2c(C)occc2=O)no1 | 107.7
CSCCC(=O)N1CCCCC1CCn1cccn1 (configuration not stated) | -3.819
CCCNC(=O)CN(C)C1CCN(c2ccc(Cl)cc2)CC1 | -1.782
CS(=O)(=O)NC[C@]12COC[C@H]1CN(C(=O)N1CCCC1)C2 | 88.05
